This passage reports outcome results from PubChem BioAssay (EPA / NIEHS).

Results filed as inconclusive are left out. Activity calls are given as the source filed them. How the source made its calls, unless noted: active means hit-call score of the fitted dose curve at least 0.9, where 1 is the maximum; inconclusive means response in the unintended direction; inactive means score below 0.9.

THRA (gene 7067), sequence (P10827 whole entry, looked up, the tested form may be a part): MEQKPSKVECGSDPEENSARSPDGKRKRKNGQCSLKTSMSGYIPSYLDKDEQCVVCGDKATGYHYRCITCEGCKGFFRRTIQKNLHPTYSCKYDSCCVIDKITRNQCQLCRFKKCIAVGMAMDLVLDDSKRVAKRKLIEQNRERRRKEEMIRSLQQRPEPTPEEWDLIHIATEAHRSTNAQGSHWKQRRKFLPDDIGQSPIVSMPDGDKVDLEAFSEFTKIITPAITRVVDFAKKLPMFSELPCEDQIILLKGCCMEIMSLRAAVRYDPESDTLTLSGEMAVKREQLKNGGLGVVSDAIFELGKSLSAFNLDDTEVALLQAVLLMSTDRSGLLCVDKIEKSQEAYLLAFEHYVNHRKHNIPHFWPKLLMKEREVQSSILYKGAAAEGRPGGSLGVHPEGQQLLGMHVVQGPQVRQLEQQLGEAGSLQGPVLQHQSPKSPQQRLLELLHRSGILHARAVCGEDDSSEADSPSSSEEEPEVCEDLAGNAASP

Tested on in the first assay: not listed separately
Kind of assay: TOX21_PR_LUC_Followup_Antagonist_viability: Viability Assessment in the Tox21 HEK293 Progesterone Receptor (PR) Antagonism Luciferase Follow-Up Assay (AID 2283940). Summed up: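 HEK293-PR-A-luc cells kept in charcoal-stripped FBS medium were plated 5 h before compound addition, then exposed 16 h at 37C; viability read as cellular ATP by luciferase luminescence, loss of signal indicating cytotoxicity.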
Regarding `O=c1c(O)c(-c2ccc(O)cc2)oc2cc(O)cc(O)c12`, the call was inactive. The same measure, in the same setting: then `CCCOC(=O)c1c(Cl)c(Cl)c(Cl)c(Cl)c1C(=O)OCCC`, with “inactive”. `O=C(Nc1ccc2c(c1)Cc1ccccc1-2)C(F)(F)F`: the call was inactive.

For the compound `C=C1CC[C@H](O)C/C1=C/C=C1\CCC[C@]2(C)[C@@H]([C@H](C)/C=C/[C@H](C)C(C)C)CC[C@@H]12`, the result was inactive. As for `CCOC(=O)C(C#N)=C(c1ccccc1)c1ccccc1`, the result was inactive. On the same count and under the same terms, the value for `N#Cc1ccc(CC(=O)c2cccc(C(F)(F)F)c2)cc1` was “inactive”.

Tested on in the next assay: not listed separately
Briefly: TOX21_PR_LUC_Followup_Agonist_viability: Viability Assessment in the Tox21 HEK293 Progesterone Receptor (PR) Agonism Luciferase Follow-Up Assay (AID 2283941).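 Further: loss of signal means cytotoxicity so actives lower viability.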 Summed up:
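HEK293-PR-A-luc cells, kept in 10% charcoal-stripped FBS medium, were treated with compounds for 16 h at 37C. Viability read as cellular ATP by luciferase-coupled luminescence; loss of signal indicates cytotoxicity.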
For the compound `O=c1c(O)c(-c2ccc(O)cc2)oc2cc(O)cc(O)c12`, the call was inactive. On the same count and under the same terms, then `CCCOC(=O)c1c(Cl)c(Cl)c(Cl)c(Cl)c1C(=O)OCCC`, with “inactive”; and `O=C(Nc1ccc2c(c1)Cc1ccccc1-2)C(F)(F)F`, with “inactive”. On the same count and under the same terms, then `CCOC(=O)C(C#N)=C(c1ccccc1)c1ccccc1`, with “inactive”. On to `N#Cc1ccc(CC(=O)c2cccc(C(F)(F)F)c2)cc1`, for which the result was inactive.

Another assay addresses THRA (gene 7067) (UniProt P10827). Kind of assay: TOX21_TRA_COA_Agonist_Followup_ratio: Tox21 Thyroid Hormone Receptor alpha Agonism through Coactivator Recruitment Follow-Up Assay, Ratio (AID 2283948; active means hit-call score of the fitted dose curve at least 0.9, where 1 is the maximum; inactive means score below 0.9). Summed up:
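Cell-free TR-FRET coactivator recruitment: GST-tagged TRα LBD (2.5 nM) with 0.10% BSA was incubated with compound, then fluorescein-SRC-2 peptide (200 nM) and Tb-anti-GST antibody (2 nM) added. 520:495 nm ratio normalized to DMSO (0%) and T3 (100%).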
On to `Cc1cc(C)nc(NS(=O)(=O)c2ccc(N)cc2)n1`, for which the result was inactive. Still for that read-out and setting: the value for `CC(=O)Nc1ccc(C(=O)CCl)cc1` was “inactive”; that for `OCCCCC(O)CO` (stereo unspecified) was “inactive”. Regarding `C[C@H](CCC(=O)NCC(=O)O)[C@H]1CC[C@H]2[C@@H]3[C@H](O)C[C@@H]4C[C@H](O)CC[C@]4(C)[C@H]3C[C@H](O)[C@]12C`, the result was inactive. The same measure, in the same setting: then `O=Cc1ccccc1S(=O)(=O)O`, with “inactive”.

The target in another assay is THRB (gene 7068) (UniProt P10828). Kind of assay: TOX21_TRB_COA_Agonist_Followup_ratio: Tox21 Thyroid Hormone Receptor beta Agonism through Coactivator Recruitment Follow-Up Assay, Ratio (AID 2283963; active means hit-call score of the fitted dose curve at least 0.9, where 1 is the maximum; inactive means score below 0.9). From the text: TOX21_TRb_COA_Agonist_Followup is a secondary assay for specificity for the TOX21_TR_GH3_LUC_Agonist assay. The LanthaScreen TR-FRET TR coactivator assay kits were used to determine TR activity in a cell-free functional assay. A time-resolved fluorescence resonance energy transfer (TR-FRET) signal was indicative of coactivator (SRC-2) recruitment.TOX21_TRB_COA_Agonist_Followup_ratio is assay component calculated in the TOX21_TRB_COA_Agonist_Followup assay. The TR-FRET ratio of acceptor emission (ch2) to donor emission (ch1) is indicative of the resonance energy transfer to the fluorescein tag on the coactivator peptide following recruitment to the receptor.Data from the assay component […] was analyzed into 1 assay endpoint. This assay endpoint, […], was analyzed in the positive analysis fitting direction relative to DMSO as the negative control and baseline of activity. Using a type of inducible reporter, gain-of-signal activity can be used to understand changes in the reporter gene as they relate to the gene THRB. Furthermore, this assay endpoint can be referred to as a primary readout, because this assay has produced multiple assay endpoints and this ratio serves a reporter gene function to understand target activity. To generalize the intended target to other relatable targets, this assay endpoint is annotated to the nuclear receptor intended target family, where the subfamily is non-steroidal.
THRB (gene 7068), sequence (P10828 whole entry, looked up): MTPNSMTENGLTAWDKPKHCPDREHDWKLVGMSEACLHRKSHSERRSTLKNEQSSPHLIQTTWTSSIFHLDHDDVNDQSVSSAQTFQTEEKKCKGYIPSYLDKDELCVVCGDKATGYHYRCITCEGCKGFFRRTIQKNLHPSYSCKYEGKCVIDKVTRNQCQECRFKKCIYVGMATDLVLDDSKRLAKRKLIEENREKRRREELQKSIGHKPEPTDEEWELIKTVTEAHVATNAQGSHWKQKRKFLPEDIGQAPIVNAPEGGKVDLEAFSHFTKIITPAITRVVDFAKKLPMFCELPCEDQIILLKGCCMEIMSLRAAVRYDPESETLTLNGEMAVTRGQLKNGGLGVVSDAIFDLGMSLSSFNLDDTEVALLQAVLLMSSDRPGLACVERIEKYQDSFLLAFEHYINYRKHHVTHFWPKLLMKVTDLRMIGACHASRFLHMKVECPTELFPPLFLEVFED
Cell Media Required: Growth (90% DMEM/F-12, 10% Fetal Bovine Calf Serum, 100U/ml Penicillin, 100 ug/ml Streptomycin), Assay (10ng/mL sodium selenite, 10 ug/mL humanapo-transferrin, 10 uM ethanolamine, 10 ug/mL insulin, 500 ug/mL bovine serum albumin (BSA))Assay Protocol: 4 uL mixture of the receptor LBDs expressed as glutathione S-transferase (GST) fusion proteins (2.5 nM for TRa and 5.0 nM for TRb) and BSA (0.10%; Sigma-Aldrich) were incubated with 23 nL of control or test compound. A time-resolved fluorescence resonance energy transfer(TR-FRET) signal was indicative of coactivator recruitment using a 2 uL mixture of fluoresce in-labeled SRC-2 peptide (200 nM) and terbium-labeled anti-GST antibody (2nM), which transferred resonance energy to the fluorescein tag on the coactivator peptide following recruitment to the receptor. Fluorescence emission ratios (520:495 nm) were collected by an Envision plate reader (excitation at 340 nm and emissions at 495 and 520 nm), and the measured values were normalized to 0% activity using DMSO-only wells and 100 activity using T3 control wells.
On to `Cc1cc(C)nc(NS(=O)(=O)c2ccc(N)cc2)n1`, for which the outcome was inactive. Same read-out and setting: the value for `CC(=O)Nc1ccc(C(=O)CCl)cc1` was “inactive”. The same measure, in the same setting: then `OCCCCC(O)CO` (stereo unspecified), with “inactive”; and `C[C@H](CCC(=O)NCC(=O)O)[C@H]1CC[C@H]2[C@@H]3[C@H](O)C[C@@H]4C[C@H](O)CC[C@]4(C)[C@H]3C[C@H](O)[C@]12C`, with “inactive”; and `O=Cc1ccccc1S(=O)(=O)O`, with “inactive”.
